The record followed here is PubChem BioAssay (Tox21).

Experiment [1] deals with Progesterone receptor (Homo sapiens) (UniProt P06401). The experiment in a line: qHTS assay to identify small molecule agonists of the progesterone receptor (PR) signaling pathway (AID 1346784; calls by dose curve; further: nearly all actives have a fitted effect of over 30% in size). In a few lines: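 Beta-lactamase reporter read-out: after 16 hr compound treatment at 37C and a further 2 hr at room temperature with LiveBLAzer B/G FRET substrate, fluorescence was measured in PR-UAS-bla HEK 293T cells grown in 2% charcoal-stripped serum.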
Chain of Progesterone receptor (Homo sapiens) (P06401 whole entry, looked up): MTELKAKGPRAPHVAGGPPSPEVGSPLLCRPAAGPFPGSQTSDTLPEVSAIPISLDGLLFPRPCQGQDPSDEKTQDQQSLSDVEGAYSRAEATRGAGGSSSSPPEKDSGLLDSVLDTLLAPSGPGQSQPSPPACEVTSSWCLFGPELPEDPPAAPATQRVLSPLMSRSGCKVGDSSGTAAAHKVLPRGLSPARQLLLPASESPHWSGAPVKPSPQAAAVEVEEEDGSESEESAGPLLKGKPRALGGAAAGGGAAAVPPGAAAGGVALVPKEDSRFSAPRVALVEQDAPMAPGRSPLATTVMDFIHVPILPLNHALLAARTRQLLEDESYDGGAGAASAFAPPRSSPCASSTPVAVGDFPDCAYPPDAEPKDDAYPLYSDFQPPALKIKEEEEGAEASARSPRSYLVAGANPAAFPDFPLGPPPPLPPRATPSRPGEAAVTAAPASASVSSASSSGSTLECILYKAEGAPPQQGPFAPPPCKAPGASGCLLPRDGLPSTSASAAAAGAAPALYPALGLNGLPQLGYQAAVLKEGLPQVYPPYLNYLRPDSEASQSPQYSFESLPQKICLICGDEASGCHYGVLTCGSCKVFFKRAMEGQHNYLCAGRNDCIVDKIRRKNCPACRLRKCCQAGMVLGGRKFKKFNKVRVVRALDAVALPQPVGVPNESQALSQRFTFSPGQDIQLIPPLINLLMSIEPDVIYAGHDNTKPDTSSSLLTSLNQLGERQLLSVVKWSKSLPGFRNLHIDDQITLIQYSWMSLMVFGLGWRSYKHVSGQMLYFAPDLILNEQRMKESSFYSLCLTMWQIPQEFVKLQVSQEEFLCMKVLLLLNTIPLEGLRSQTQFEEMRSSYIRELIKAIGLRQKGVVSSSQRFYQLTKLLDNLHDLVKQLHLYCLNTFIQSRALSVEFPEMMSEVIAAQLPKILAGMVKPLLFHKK
On the technique in general: qHTS replaces the single test concentration by a dilution series.

Experiment [2] can be described thus: qHTS assay to identify small molecule antagonists of the progesterone receptor (PR) signaling pathway - cell viability counter screen (AID 1346798). Further: nearly all actives have a fitted effect of over 50% in size. Further: potency means the concentration at half of the fitted maximal effect. In a few lines:
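HEK293T PR-UAS-bla, 2% charcoal-stripped FBS; 4 hr pre-plate; cpd + R5020, 16 h 37C; LiveBLAzer read first; then CellTiter-Glo 30 min RT, luminescence.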

A short description of experiment [3]: qHTS assay to identify small molecule agonists of the progesterone receptor (PR) signaling pathway - cell viability counter screen (AID 1346799; calls by dose curve; further: nearly all actives have a fitted effect of over 45% in size; further: potency means the concentration at half of the fitted maximal effect). In a few lines: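 Luminescence from CellTiter-Glo, added after the beta-lactamase FRET read in the same wells, gave cytotoxicity in PR-UAS-bla HEK293T cells treated with compounds for 16 hr at 37C.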
A short description of experiment [4]: qHTS assay to identify small molecule agonists of the TGF-beta/Smad signaling pathway - cell viability counter screen (AID 1346829). Further: top concentration of the series differs between compounds; nearly all actives have a fitted effect of over 45% in size. In a few lines: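 Tox21 qHTS format: SBE-bla HEK 293T cells treated with DMSO-dissolved compounds for 5 hr; CellTiter-Glo luminescence after 30 min at room temperature.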
Experiment [5] in a line: qHTS assay to identify small molecule agonists of the TGF-beta/Smad signaling pathway (AID 1346859; active means well fitted activation curve with a large enough effect in the signal ratio in the repeat runs, not every such curve was filed as active; the % refers to the signal ratio; further: series mostly up to about 77 µM). In a few lines: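 SBE-bla HEK 293T, 4,000 cells/well, plated o/n; cpd in DMSO, 5 hr, 37 C/5% CO2; B/G FRET substrate 2 hr RT; ex 405, em 460/530 nm.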
Experiment [6] is described as follows: Human pregnane X receptor (PXR) small molecule agonists, qHTS cell viability counter screen (AID 1346977). Further: nearly all actives have a fitted effect of over 50% in size. In a few lines: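 PXR-Luc HepG2, 2,000 cells/well, 5% charcoal-stripped FBS; 5hr settle; cpd 24hr, 37C/5% CO2; CellTiter-Fluor at 23hr, read 1hr later (fluorescence).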
Experiment [7] in a line: Caspase-3/7 induction in HepG2 cells by small molecules, qHTS assay (AID 1346978). Further: nearly all actives have a fitted effect of over 15% in size. In a few lines:
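Wild-type HepG2 cells (2,000/well) were settled 5 h at 37 C, 5% CO2, then exposed to compounds in DMSO for 17 h. Caspase-3/7 activity was read by luminescence 30 min after adding Caspase-Glo 3/7 reagent at room temperature.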

The nature of experiment [8]: Caspase-3/7 induction in CHO-K1 cells by small molecules, qHTS cell viability counter screen (AID 1346979). Further: nearly all actives have a fitted effect of over 35% in size. In outline:
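Cells (CHO-K1, wild type) are plated at 1,500 per well and incubated 5hr. Test compounds in DMSO are then pinned in, followed by 16hr at 37C and 5% CO2. Viability is read by CellTiter-Fluor fluorescence after 1hr.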

The nature of experiment [9]: Caspase-3/7 induction in CHO-K1 cells by small molecules, qHTS assay (AID 1346980). Further: nearly all actives have a fitted effect of over 15% in size. Further: potency means the concentration at half of the fitted maximal effect. In a few lines:
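Wild-type cells were seeded at 1,500 per well and settled 5 hr at 37 C, 5% CO2, then exposed to DMSO-dissolved compounds for 17 hr. Caspase-Glo 3/7 reagent was added, and luminescence was read after 30min at room temperature.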

The nature of experiment [10]: Caspase-3/7 induction in HepG2 cells by small molecules, qHTS cell viability counter screen (AID 1346981). Further: series mostly up to about 92 µM; nearly all actives have a fitted effect of over 30% in size. In a few lines: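 The parent HepG2 line is plated at 2,000 cells per well and rested 5 hr before compound pinning from DMSO stocks. Following a 16-hr treatment at 37 C, a fluorogenic live-cell substrate (CellTiter-Fluor) reports viability after 1 hr.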
Experiment [11] deals with Nuclear receptor subfamily 1 group I member 2 (Homo sapiens) (UniProt O75469). The experiment in a line: Human pregnane X receptor (PXR) small molecule agonists, qHTS assay (AID 1346982). Further: nearly all actives have a fitted effect of over 35% in size. Further: potency means the concentration at half of the fitted maximal effect. In outline: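 After plating in 5% charcoal-stripped FBS and a 5 hr rest, PXR-Luc HepG2 cells received compounds in DMSO. Following 24 hr at 37 C, ONE-Glo was added and light output read.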
Chain of Nuclear receptor subfamily 1 group I member 2 (Homo sapiens) (O75469 whole entry, looked up): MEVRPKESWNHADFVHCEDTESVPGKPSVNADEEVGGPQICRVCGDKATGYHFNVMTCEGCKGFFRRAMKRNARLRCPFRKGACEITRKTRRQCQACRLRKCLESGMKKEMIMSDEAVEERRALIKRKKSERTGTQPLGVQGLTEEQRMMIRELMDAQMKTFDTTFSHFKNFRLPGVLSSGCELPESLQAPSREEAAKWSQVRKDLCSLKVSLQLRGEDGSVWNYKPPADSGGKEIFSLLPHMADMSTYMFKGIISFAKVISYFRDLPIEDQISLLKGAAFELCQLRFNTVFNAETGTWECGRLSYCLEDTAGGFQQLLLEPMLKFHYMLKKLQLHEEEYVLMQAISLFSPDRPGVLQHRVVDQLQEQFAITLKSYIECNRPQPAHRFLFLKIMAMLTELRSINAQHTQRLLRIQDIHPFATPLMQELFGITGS

For experiment [12], the target named is Nuclear receptor subfamily 1 group I member 2 (Rattus norvegicus) (UniProt Q9R1A7). The experiment in a line: Rat pregnane X receptor (rPXR) activation by small molecules, qHTS assay (AID 1346983). Further: nearly all actives have a fitted effect of over 20% in size. Particulars: rPXR luciferase reporter cells, One-Glo luminescence, 24 h; max activation: stronger effect = higher value. In a few lines:
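Cell-based rPXR luciferase reporter assay, 2,000 cells per well, rested 5hr at 37 C before compound addition in DMSO, then 24 hr at 37 C. One-Glo reagent was added and luminescence read after 30 min at room temperature.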

The target of experiment [13] is Nuclear receptor subfamily 1 group I member 2 (Homo sapiens) (UniProt O75469). Description: CYP3A4 induction through human pregnane X receptor (PXR) by small molecules, qHTS assay (AID 1346984). Further: nearly all actives have a fitted effect of over 40% in size. Further: potency means the concentration at half of the fitted maximal effect. In outline:
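Human PXR activation is tracked via CYP3A4 promoter-luciferase in DPX-2 (HepG2) cells. Compounds treat cells for 24hr at 37C, and luminescence is read after One-Glo.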

The target in experiment [14] is Cytochrome P450 2D6 (Homo sapiens) (UniProt P10635). Description: Cytochrome P450 Family 2 Subfamily D Member 6 (CYP2D6) small molecule antagonists: luciferase reporter qHTS assay (AID 1671196). Further: nearly all actives have a fitted effect of over 50% in size. Further: potency means the concentration at half of the fitted maximal effect. In outline: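 Quantitative HTS of Tox21 chemicals against CYP2D6 using a luminescent proluciferin substrate. After NADPH addition, 1 h room-temperature reaction; luminescence recorded 20 min post detection reagent.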
Chain of Cytochrome P450 2D6 (Homo sapiens) (P10635 whole entry, looked up): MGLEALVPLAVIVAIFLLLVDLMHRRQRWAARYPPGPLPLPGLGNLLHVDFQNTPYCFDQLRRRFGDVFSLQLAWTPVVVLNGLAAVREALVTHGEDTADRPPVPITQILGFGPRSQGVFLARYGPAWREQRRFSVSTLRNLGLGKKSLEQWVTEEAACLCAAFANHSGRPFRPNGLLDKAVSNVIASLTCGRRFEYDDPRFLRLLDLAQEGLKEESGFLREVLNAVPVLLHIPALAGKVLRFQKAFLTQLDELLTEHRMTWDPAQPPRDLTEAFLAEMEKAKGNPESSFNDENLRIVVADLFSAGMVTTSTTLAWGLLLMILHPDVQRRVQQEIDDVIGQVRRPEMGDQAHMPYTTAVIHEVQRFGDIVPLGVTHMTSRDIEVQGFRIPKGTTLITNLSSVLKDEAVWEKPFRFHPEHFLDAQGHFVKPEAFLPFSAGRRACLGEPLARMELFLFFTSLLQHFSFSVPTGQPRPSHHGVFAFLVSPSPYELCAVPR

For experiment [15], the target named is Thyrotropin-releasing hormone receptor (Homo sapiens) (UniProt P34981). The experiment in a line: qHTS assay to identify small molecule antagonists of the thyrotropin-releasing hormone receptor (TRHR) signaling pathway (AID 1346877; active means well fitted inhibition curve with a large enough effect in the repeat runs, not every such curve was filed as active; further: series mostly up to about 51 µM). In a few lines: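 Human TRHR in HEK293 cells; inhibition of the intracellular calcium rise triggered by 1 nM TRH was followed by fluorescence over 3 min. Compounds were run at 15 concentrations, three replicates each.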
Chain of Thyrotropin-releasing hormone receptor (Homo sapiens) (P34981 whole entry, looked up): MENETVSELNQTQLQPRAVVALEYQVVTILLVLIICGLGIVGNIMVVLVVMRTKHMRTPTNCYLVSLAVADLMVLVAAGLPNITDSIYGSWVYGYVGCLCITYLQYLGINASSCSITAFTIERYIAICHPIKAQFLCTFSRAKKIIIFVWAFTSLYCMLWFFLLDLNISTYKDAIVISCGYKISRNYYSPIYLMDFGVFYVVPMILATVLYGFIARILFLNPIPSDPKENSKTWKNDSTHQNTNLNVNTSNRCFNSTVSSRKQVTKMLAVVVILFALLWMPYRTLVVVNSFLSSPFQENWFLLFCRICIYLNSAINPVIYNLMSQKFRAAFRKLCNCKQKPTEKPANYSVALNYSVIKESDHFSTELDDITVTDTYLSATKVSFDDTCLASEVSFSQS

Experiment [16] has the same target. The experiment in a line: qHTS assay to identify small molecule agonists of the thyrotropin-releasing hormone receptor (TRHR) signaling pathway (AID 1346891; calls by dose curve; further: series mostly up to about 58 µM). In outline:
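Intracellular calcium rise, read as fluorescence every second for 3 min, served as the agonist signal in dye-loaded HEK293 cells expressing TRHR; each compound ran at 15 concentrations in triplicate.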

The target of experiment [17] is Cytochrome P450 2C19 (Homo sapiens) (UniProt P33261). Description: Cytochrome P450 Family 2 Subfamily C Member 19 (CYP2C19) small molecule antagonists: luciferase reporter qHTS assay (AID 1671197). Further: nearly all actives have a fitted effect of over 65% in size. Further: potency means the concentration at half of the fitted maximal effect. In outline:
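Relative luminescence units recorded 20 min after the detection reagent stopped a 1 h, 37C CYP2C19 reaction on proluciferin substrate, which was started by NADPH regeneration following 10 min room-temperature compound preincubation; ketoconazole positive control.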
A general note: A reporter such as luciferase makes a cellular process visible.

Experiment [18] in a line: qHTS assay to identify small molecule antagonists of the TGF-beta/Smad signaling pathway - cell viability counter screen (AID 1346824). Further: nearly all actives have a fitted effect of over 50% in size. In a few lines: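 SBE-bla HEK 293T cells were plated overnight at 37 C, then given compounds in DMSO plus TGF-beta1 (added as 0.25 ng/mL solution) for 5 hr. After the bla read, CellTiter-Glo was added to the same wells and luminescence read after 30 min at room temperature.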

Molecules are shown by their SMILES. A number with no mark means an inactive call. Inconclusive results are not listed. Active and inactive are the calls of the source. Unless noted, the call rests on the fitted dose curve; in most records, active means well fitted curve in the direction sought with a large enough effect in the repeat runs; inconclusive means weak or mixed curves; inactive means no such curve, though single readings can be large; an effect the other way counts as inactive or inconclusive.
On the % scale 0 is the no-effect control and ±100 the full control effect.

Chain of Cytochrome P450 2C19 (Homo sapiens) (P33261 whole entry, looked up): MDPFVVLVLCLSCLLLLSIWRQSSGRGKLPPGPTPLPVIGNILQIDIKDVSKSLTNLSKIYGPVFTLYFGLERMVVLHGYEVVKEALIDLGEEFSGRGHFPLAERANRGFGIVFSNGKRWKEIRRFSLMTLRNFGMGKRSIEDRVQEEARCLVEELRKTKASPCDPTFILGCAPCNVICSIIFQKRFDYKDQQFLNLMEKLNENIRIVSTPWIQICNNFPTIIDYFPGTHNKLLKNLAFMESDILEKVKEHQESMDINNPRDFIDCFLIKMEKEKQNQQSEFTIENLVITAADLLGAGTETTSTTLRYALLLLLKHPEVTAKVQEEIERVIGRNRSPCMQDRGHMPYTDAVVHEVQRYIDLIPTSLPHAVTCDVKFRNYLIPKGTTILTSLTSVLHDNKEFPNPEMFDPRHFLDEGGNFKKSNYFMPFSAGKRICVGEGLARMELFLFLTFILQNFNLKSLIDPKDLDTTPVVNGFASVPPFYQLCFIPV
Chain of Nuclear receptor subfamily 1 group I member 2 (Rattus norvegicus) (Q9R1A7 whole entry, looked up): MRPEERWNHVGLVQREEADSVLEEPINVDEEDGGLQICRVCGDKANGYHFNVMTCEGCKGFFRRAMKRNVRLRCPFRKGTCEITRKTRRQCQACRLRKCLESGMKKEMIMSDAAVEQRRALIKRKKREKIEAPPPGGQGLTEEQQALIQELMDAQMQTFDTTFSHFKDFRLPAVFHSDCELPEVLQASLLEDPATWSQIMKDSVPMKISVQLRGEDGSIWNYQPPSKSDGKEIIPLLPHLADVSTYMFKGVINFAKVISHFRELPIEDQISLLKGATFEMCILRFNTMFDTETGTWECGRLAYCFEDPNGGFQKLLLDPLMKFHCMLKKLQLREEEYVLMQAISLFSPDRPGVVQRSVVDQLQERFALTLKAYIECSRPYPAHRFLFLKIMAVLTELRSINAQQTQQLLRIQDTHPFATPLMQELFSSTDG

For the compound `CCN(CC)C(C)CN1c2ccccc2Sc2ccccc21` (stereo not drawn), the result in [1], in experiment [5] and in [7] was inactive. Also, the Potency result in experiment [2], in [3], in experiment [4], in experiment [6], in [8] and in experiment [9] was “inactive” throughout. In addition, the Potency entry in experiment [10] and in experiment [11] was “inactive” each time. The max activation in [12] is -0.328%. Besides, the Potency in experiment [13] is 3.98 µM (active); in [14] it was 30.9 µM (active).
As to `C=CC(=O)OCC(C)OCC(C)OCC(C)OC(=O)C=C` (stereo not drawn), the compound was classed as inactive in experiment [1], in experiment [5] and in experiment [15]. The Potency entry in experiment [2], in experiment [3], in [16], in experiment [6], in [10] and in experiment [11] was “inactive” each time. Moreover, the Potency entry in experiment [14] was “inactive”. Besides, the values for the Potency in [9] and in experiment [17] were 24.3 µM (active) and 3.56 µM (active), respectively.
On to `Cc1cccc(OCCOc2cccc(C)c2)c1`, for which the result in experiment [1], in experiment [5] and in experiment [15] was inactive. Further, the Potency entry in [3], in experiment [18], in experiment [4], in experiment [8], in experiment [9] and in experiment [10] was “inactive” in each case. Moreover, in experiment [14], the Potency result is “inactive”. In addition, the results for the Potency in [11] and in experiment [17] were 18.3 µM (active) and 3.77 µM (active), respectively.
Regarding `Cn1c(N)nc2nc[nH]c2c1=O`, the compound was classed as inactive in experiment [1], in [5], in experiment [15] and in experiment [7]. Further, the Potency result in experiment [3], in experiment [18], in experiment [4], in [6], in experiment [8] and in experiment [9] was “inactive” each time. For the same compound, the Potency result in experiment [10], in experiment [11] and in experiment [17] was “inactive” throughout.
In the case of `CC(=O)c1c(C)c([N+](=O)[O-])c(C(C)(C)C)c([N+](=O)[O-])c1C`, the call in experiment [1], in experiment [5] and in [7] was inactive. Also, the Potency result in [2], in [18], in [4], in experiment [8], in experiment [9] and in experiment [10] was “inactive” in each case. In experiment [14], the Potency entry was “inactive”. Further, the figures for the Potency in [11] and in experiment [17] were 48.6 µM (active) and 31.7 µM (active), respectively.
In the case of `CCCCC(CC)COCCCN` (stereo not drawn), the compound was classed as inactive in [1], in experiment [5], in experiment [15] and in experiment [7]. Further, the Potency entry in [2], in [18], in [4], in [16], in [6] and in experiment [8] was “inactive” in each case. Besides, the Potency entry in experiment [9] and in experiment [10] was “inactive” throughout. The results for the Potency in experiment [11], in experiment [14] and in experiment [17] were 60.4 µM (active), 12.5 µM (active) and 5.58 µM (active), respectively.
For the compound `O=C(O)Cc1cc(I)c(Oc2ccc(O)c(I)c2)c(I)c1`, the compound was classed as inactive in experiment [1], in experiment [15] and in experiment [7]. Further, the Potency entry in experiment [2], in experiment [3], in [18], in [4], in experiment [6] and in experiment [8] was “inactive” in each case. In addition, the Potency entry in [10] is “inactive”. For the same compound, in experiment [12], the max activation was -1.77%.
As for `CCCCc1cc2ccccc2c(OCCN(C)C)n1`, the outcome in experiment [1], in experiment [5], in [15] and in experiment [7] was inactive. Moreover, the Potency entry in experiment [3], in [18], in [4], in [9], in experiment [10] and in experiment [11] was “inactive” in each case. In experiment [13], the Potency result is “inactive”. In addition, the max activation in experiment [12] is 6.03%. Further, the Potency in experiment [14] is 4.36 µM (active).
For `COCCOCCOCCOCCOC`, the compound was classed as inactive in experiment [1], in experiment [5], in [15] and in experiment [7]. Moreover, the Potency in experiment [2] and in [3] was 21.7 µM (active) in each case. In addition, the Potency entry in experiment [18], in experiment [4], in experiment [16], in experiment [6], in experiment [8] and in experiment [9] was “inactive” throughout. Also, the Potency entry in [10], in experiment [11], in experiment [14] and in [17] was “inactive” each time.
